Compounds with a hit are over-represented: about 1.2% of the library has one in this group of screens.
PrP 5UTR inh – inhibition of PrP 5' UTR reporter expression. cell-based PrP 5' UTR mRNA reporter, plate reader. inhibition, % (test concentration not listed). hit rate 0.35% among 340,000; in the data active = inhibition above about 52%; also: 0 = median of the neutral control wells
Mtb BioA inh – BioA (M. tuberculosis) enzyme inhibition; purified M. tuberculosis BioA enzyme, plate reader; inhibition, % at 9.99 µM; hit rate 0.096% among 360,000; in the data active = inhibition above about 40%
PfHsp40 rescue – compounds rescuing yeast from Plasmodium falciparum HSP40 toxicity | AID 504582 | hit rate 0.68% among 340,000 | growth rescue, % at 12.5 µM | S. cerevisiae expressing PfHsp40, growth rescue, ATP luminescence; in the data active = growth rescue above about 28%, passing the limit was not always enough;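 also: yeast W303a lacking pdr1 and pdr3 grown in galactose medium; growth measured after three days at 30 °C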
TcdB GH inh – TcdB glycohydrolase inhibition; inhibition, % at 9.99 µM; P18177; hit rate 0.24% among 350,000; TcdB glycohydrolase enzymatic assay, plate reader; in the data active = inhibition above about 10%
Yp Topo-I inh – blocks Yersinia pestis topoisomerase I activity. hit rate 0.064% among 360,000. activity, % at 10 µM. Y. pestis Topo-I cleavage product accumulation, plate reader; in the data active = activity above about 50%, passing the limit was not always enough
FadD28 FP inh – inhibitors of Mycobacterium tuberculosis FadD28 bisubstrate binding | FadD28 bisubstrate probe binding, fluorescence polarization | inhibition, % at 12.5 µM | hit rate 0.22% among 360,000 | AID 588549; in the data active = inhibition above about 8.5%, passing the limit was not always enough
* marks the source's active call; other numbers are inactive results; nt = not tested or not shown.

SMILES | PrP 5UTR inh | Mtb BioA inh | PfHsp40 rescue | TcdB GH inh | Yp Topo-I inh | FadD28 FP inh
O=C(NNC(=O)c1cc2ccccc2cc1O)Nc1ccc(Br)cc1 | -18.3 | 0.9 | 35.8* | 1.9 | -18.3 | -1.3
COc1ccc(C)cc1NS(=O)(=O)c1ccc(-c2cnc(C3CC3)o2)cc1 | 75.5* | 1.3 | 0.6 | 0.0 | 25.7 | -1.7
COCC(=O)N1C[C@H](C)[C@@H](OC)CN(C)C(=O)c2cc(NC(=O)C3CCC3)ccc2OC[C@H]1C | nt | -0.3 | nt | -0.2 | nt | nt
O=C(OCc1ccc([N+](=O)[O-])cc1)c1cc([N+](=O)[O-])ccc1N1CCOCC1 | -17.3 | nt | 1.2 | 1.5 | 21.9 | 1.5
C[C@@H]1CN([C@@H](C)CO)C(=O)c2cccc(NC(=O)CCCCCC(=O)Nc3ccccc3N)c2O[C@@H]1CN(C)Cc1ccc(Oc2ccccc2)cc1 | nt | nt | nt | 0.2 | nt | nt
CCNC(=O)[C@@H]1[C@@H](CO)[C@@H]2Cn3c(ccc(-c4ccccc4)c3=O)[C@H]1N2Cc1ccccc1 | nt | 0.3 | nt | 1.0 | nt | nt
C[C@H](C[C@H](O)[C@H]1OC1(C)C)C1=C2C[C@H](O)C3[C@@]4(C)CCC(=O)C(C)(C)C4CC[C@]3(C)[C@@]2(C)CC1 (stereo not given in full) | -3.7 | -0.9 | 40.2* | 1.6 | 15.8 | -0.9
CC(C)CC#Cc1ccc2c(c1)O[C@@H](CN(C)C(=O)c1cccc(F)c1)[C@@H](C)CN([C@H](C)CO)S2(=O)=O | nt | -1.3 | nt | 0.1 | nt | nt
CC=Cc1ccc2n(c1=O)C[C@H]1[C@H](CO)[C@@H](C(=O)NCC3CC3)[C@@H]2N1Cc1ccncc1 (mixture of isomers) | nt | -1.9 | nt | -0.7 | nt | nt
Cc1cc(-n2ccnc2)n2c(nc3ccccc32)c1C#N | -20.2 | 1.4 | 37.6* | 0.6 | 4.3 | 1.7
CCc1cccc2c(C(=O)COC(=O)c3cccc(S(=O)(=O)N(C)C4CCCCC4)c3)c[nH]c12 | -18.3 | nt | 0.3 | -0.8 | 3.7 | 21.7*
COc1ccc(S(=O)(=O)Nc2ccc3c(c2)C(=O)N([C@@H](C)CO)C[C@@H](C)[C@@H](CN(C)CC2CC2)OCCCC[C@@H](C)O3)cc1 | nt | 1.1 | nt | -0.4 | nt | nt
Cc1ccc(NC(=S)Nc2cccc3cnccc23)cc1C | -20.0 | 1.6 | 377.1* | 0.8 | -0.9 | -3.4
C=C1C(=O)C23CCC4C(C)(C(=O)OC)CCCC4(C)C2CCC1(O)C3 (stereo not given) | -22.2 | nt | 242.2* | 0.2 | 13.0 | -2.5
C[C@H]1CN([C@@H](C)CO)C(=O)c2cc(C#Cc3cccnc3)cnc2O[C@H]1CN(C)C(=O)CN(C)C | nt | 0.5 | nt | -0.2 | nt | nt
O=C(C[C@@H]1C[C@H]2c3cc(NC(=O)c4ccc5c(c4)OCO5)ccc3O[C@H]2[C@@H](CO)O1)NCc1cccnc1 | nt | 2.1 | nt | -0.2 | nt | nt
O=C(Cc1ccccc1)CC(CC(=O)c1ccccc1)c1ccccc1 (stereo not given) | nt | -0.9 | nt | 1.7 | 56.2* | -0.6
CCCOc1ccc(S(=O)(=O)n2cc(F)c(=O)[nH]c2=O)cc1 | -27.6 | -0.7 | 161.7* | -0.9 | 1.1 | 0.0
COc1ccccc1NC(=O)N(C)C[C@H]1OCc2ccccc2-c2ccccc2C(=O)N([C@@H](C)CO)C[C@H]1C | nt | -0.8 | nt | 0.8 | nt | nt
C[C@@H]1CN([C@H](C)CO)S(=O)(=O)c2ccc(C#C[C@@H](C)O)cc2O[C@@H]1CN(C)C(=O)C1CCC1 | nt | 4.6 | nt | -8.2 | nt | nt
C[C@H](NC(=O)[C@@H]1[C@@H](CO)[C@@H]2Cn3c(ccc(-c4ccncc4)c3=O)[C@@H]2N1C)c1ccccc1 | nt | -2.0 | nt | 0.5 | nt | nt
Cc1noc(C)c1S(=O)(=O)Nc1ccc2c(c1)C(=O)N([C@@H](C)CO)C[C@H](C)[C@@H](CN(C)S(=O)(=O)c1ccc(Cl)cc1)OCCCC[C@H](C)O2 | nt | -3.4 | nt | 0.9 | nt | nt
CCCCCCCNC(=O)C1(CC2CC(c3cccc(Br)c3)=NO2)CCN(C(=O)C2CCCC2)CC1 (stereo not given) | -13.9 | 0.3 | -0.9 | 0.4 | 60.2* | -3.7
CCOC(=O)c1ccc(NC(=O)CC2Sc3ncnn3C2=O)cc1 (stereo not given) | -20.2 | nt | 41.5* | nt | 5.5 | -0.3
CN(C)c1nc(-c2ccccc2)nc(-c2ccc(Cl)cc2)c1C#N | -7.4 | 1.3 | -0.3 | nt | 4.0 | -2.1
SMILES | PrP 5UTR inh | Mtb BioA inh | PfHsp40 rescue | TcdB GH inh | Yp Topo-I inh | FadD28 FP inh
Cc1ccccc1Cn1cc(CCC(=O)N2CCOCC2)c2ccccc21 | -12.0 | nt | 4.3 | 0.2 | 53.7* | -1.2
COc1cc(/C=C/C(=O)OCC(=O)NCc2ccco2)ccc1O | -2.4 | -1.0 | -0.3 | 14.5* | 10.8 | -1.5
N/C(=N\N=C\c1ccc(O)c(O)c1)c1nonc1N | -78.7 | nt | -0.1 | 5.1 | -7.8 | -1.2
Clc1ccc(OCCCn2ccnc2)c(Br)c1 | -27.7 | nt | 1.0 | nt | 8.0 | -1.7
Cc1cc(NC(=O)CCCN2C(=O)c3cccnc3C2=O)no1 | -4.5 | 1.1 | -1.5 | nt | 5.0 | -3.0
O=C(COc1ccccc1)Nc1ccncc1 | -14.9 | nt | 44.4* | 1.6 | -7.9 | -2.8
O=C(Nc1cccc(Cl)c1)c1ccc2c(c1)OCCO2 | -86.1 | 2.7 | 80.8* | 3.6 | -4.4 | -1.9
CCOC(=O)C(NCc1ccc2c(c1)OCO2)(NC(=O)c1ccccc1)C(F)(F)F (stereo not given) | -22.3 | -1.4 | 44.8* | nt | 4.0 | -0.5
CC12CCC(O)CC1CCC1C2CCC2(C)C(C3=CC(=O)OC3)C(O)CC12O (stereo not given) | 0.2 | nt | 0.7 | 2.1 | -1.5 | -1.0
Brc1ccc(N/N=C(/N=Nc2nn[nH]n2)c2ccccc2)cc1 | -21.3 | nt | -1.1 | -1.3 | -0.9 | 13.2*
Cc1ccc(C(=O)NCCn2cc(SCC(=O)Nc3cc(C)on3)c3ccccc32)cc1 | 8.8 | -0.6 | 1.1 | 15.1* | 5.2 | -0.1
c1ccc(Oc2cccc(OCCCn3cncn3)c2)cc1 | -18.1 | -0.2 | 94.8* | nt | 4.7 | -6.2
CCOc1ccc(C(C)NC(=S)NCc2ccc(F)cc2)cc1 (stereo not given) | -15.8 | 0.7 | 5.4 | -0.1 | 8.0 | -4.8
CCOC(=O)c1sc(NC(=O)Nc2ccc(Cl)cc2)cc1C | -50.6 | -0.6 | 1.4 | nt | -3.0 | 24.8*
C[C@@H]1CN([C@H](C)CO)C(=O)c2cc(NC(=O)Nc3ccc(C(F)(F)F)cc3)ccc2O[C@H]1CN(C)S(C)(=O)=O | nt | 7.2 | nt | 1.5 | nt | nt
O=C(CN1C(=O)c2ccccc2C1=O)N(CCO)Cc1ccccc1 | -7.8 | -0.2 | 0.0 | 0.5 | -2.9 | 22.5*
NS(=O)(=O)c1ccc(-c2ccc(C=O)o2)cc1 | -35.6 | nt | 0.6 | -0.1 | 2.4 | 0.8
CCCCNc1c(-c2ccc(SC(C)CC)cc2)nc2ccccn12 (stereo not given) | -43.3 | -0.7 | 209.2* | 0.1 | 40.6 | -0.2
COc1c(C(CC(C)C)OC(C)=O)ccc2c1C(=O)OCc1cc(C)cc(O)c1O2 (stereo not given) | -7.2 | -0.6 | 161.0* | -2.7 | 27.5 | -0.6
O=C(C1CC1)N1CC2(C1)[C@H](c1ccccc1)[C@@H](CO)N2C(=O)CC1CC1 | nt | nt | nt | 0.7 | nt | nt
COc1ccc(S(=O)(=O)Nc2ccc3c(c2)C(=O)N([C@@H](C)CO)C[C@@H](C)[C@@H](CN(C)S(=O)(=O)c2cccs2)O3)cc1 | nt | 4.7 | nt | 1.1 | nt | nt
Cc1ccccc1-c1cnc2c(c1)C(=O)N([C@@H](C)CO)C[C@@H](C)[C@H](CN(C)Cc1ccncc1)O2 | nt | -0.7 | nt | 0.6 | nt | nt
COC(OC)c1ccnc(-c2ccc(OC(=O)c3ccccc3)cc2)n1 | -32.0 | nt | 0.4 | 0.1 | 26.2 | -1.3
COc1ccc(NC(=O)Nc2ccc3c(c2)CC(=O)N([C@H](C)CO)C[C@H](C)[C@H](CN(C)C(=O)NC(C)C)O3)cc1 | nt | 1.0 | nt | 1.0 | nt | nt
Cc1c(C(=O)NCCSCc2cccc(C(F)(F)F)c2)cnn1-c1ccc(Cl)cc1 | -6.0 | -0.8 | 315.2* | 1.2 | 25.1 | -1.3
